Records with an inconclusive call do not appear. The source made the active and inactive calls. Unless noted, calls follow the shape of the dose curve; as a rule, active = well fitted curve in the direction sought with a large enough effect in the repeat runs; inconclusive = weak or mixed curves; inactive = no such curve, though single readings can be large; an effect the other way counts as inactive or inconclusive.
Legend:
[1] = qHTS assay to identify small molecule agonists of the progesterone receptor (PR) signaling pathway - cell viability counter screen (AID 1346799; calls by dose curve; also: nearly all actives have a fitted effect of over 45% in size)
In short: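 Cytotoxicity in PR-bla HEK293T cells: 16 h compound, 37C; CellTiter-Glo added post-FRET read; luminescence after 30 min RT.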

[2] = qHTS assay to identify small molecule antagonists of the TGF-beta/Smad signaling pathway - cell viability counter screen (AID 1346824); also: nearly all actives have a fitted effect of over 50% in size
In short: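 Cytotoxicity counter-screen run in the same wells as the beta-lactamase Smad reporter read: CellTiter-Glo luminescence after 30 min at room temperature. HEK 293T SBE-bla cells had 5 hr compound exposure at 37 C with TGF-beta1 (0.25 ng/mL stock).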

[3] = qHTS assay to identify small molecule agonists of the TGF-beta/Smad signaling pathway - cell viability counter screen (AID 1346829); also: top concentration of the series differs between compounds; nearly all actives have a fitted effect of over 45% in size
In short: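 Compound-treated SBE-bla HEK 293T cells (5 hr, 37 C) were assessed for viability with CellTiter-Glo in parallel with the reporter read.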

[4] = qHTS assay to identify small molecule agonists of the TGF-beta/Smad signaling pathway (AID 1346859; active = well fitted activation curve with a large enough effect in the signal ratio in the repeat runs, not every such curve was filed as active; the % refers to the signal ratio; also: series mostly up to about 77 µM)
In short: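 Stable Smad binding element-beta-lactamase HEK 293T cells; 5 hr compound exposure at 37 C under 5% CO2; 2 hr room-temperature substrate step; fluorescence excited at 405 nm, collected at 460 nm and 530 nm.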

[5] = molecular target: Thyrotropin-releasing hormone receptor (Homo sapiens) (UniProt P34981); assay: qHTS assay to identify small molecule antagonists of the thyrotropin-releasing hormone receptor (TRHR) signaling pathway (AID 1346877; active = well fitted inhibition curve with a large enough effect in the repeat runs, not every such curve was filed as active; also: series mostly up to about 51 µM)
Chain of Thyrotropin-releasing hormone receptor (Homo sapiens) (P34981 whole entry, looked up): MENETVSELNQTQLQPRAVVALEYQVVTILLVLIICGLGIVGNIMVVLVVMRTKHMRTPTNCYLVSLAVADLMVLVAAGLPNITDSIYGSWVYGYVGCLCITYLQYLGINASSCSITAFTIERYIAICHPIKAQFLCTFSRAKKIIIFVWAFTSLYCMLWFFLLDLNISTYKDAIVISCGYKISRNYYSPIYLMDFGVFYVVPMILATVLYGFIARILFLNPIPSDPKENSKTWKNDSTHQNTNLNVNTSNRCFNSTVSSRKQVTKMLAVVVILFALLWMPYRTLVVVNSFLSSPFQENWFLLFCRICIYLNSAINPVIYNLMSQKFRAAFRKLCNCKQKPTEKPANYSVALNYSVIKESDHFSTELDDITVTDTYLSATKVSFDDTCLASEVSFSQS
In short: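 HEK293/TRHR cells, 18 h, 37 °C; Ca2+ dye 2 h; cpd 5 min RT; TRH 1 nM final; fluorescence read 3 min, 1 s intervals; 15 concs, triplicate.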

[6] = molecular target: Thyrotropin-releasing hormone receptor (Homo sapiens) (UniProt P34981); assay: qHTS assay to identify small molecule agonists of the thyrotropin-releasing hormone receptor (TRHR) signaling pathway (AID 1346891; calls by dose curve;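 also: HEK293 cells expressing TRHR with calcium dye readout; series mostly up to about 58 µM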)
In short: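 In 1536-format, 1500 TRHR-Hek293 cells per well grew 18 h, took up calcium dye for 2 h at 37 °C, received compound, and were read kinetically; 15-point titrations, triplicates.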

[7] = Human pregnane X receptor (PXR) small molecule agonists, qHTS cell viability counter screen (AID 1346977); also: nearly all actives have a fitted effect of over 50% in size
In short: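 Readout is CellTiter-Fluor fluorescence from PXR-Luc HepG2 cells. Plated cells rested 5hr, then were treated with compounds for 24hr at 37C and 5% CO2, with reagent present during the last hour.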

[8] = Caspase-3/7 induction in HepG2 cells by small molecules, qHTS assay (AID 1346978); also: nearly all actives have a fitted effect of over 15% in size
In short: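 Caspase-3/7 induction was measured by Caspase-Glo 3/7 luminescence (30 min, room temperature) after a 17 hr compound exposure of wild-type HepG2 cells seeded at 2,000 per well and pre-incubated 5 hr.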

[9] = Caspase-3/7 induction in CHO-K1 cells by small molecules, qHTS cell viability counter screen (AID 1346979); also: nearly all actives have a fitted effect of over 35% in size
In short: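 To flag cytotoxic compounds, treated CHO-K1 wild-type cells were given CellTiter-Fluor at 16hr and read fluorescently after 1hr at 37C; the caspase-3/7 luminescence was measured in these same wells.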

[10] = Caspase-3/7 induction in CHO-K1 cells by small molecules, qHTS assay (AID 1346980); also: nearly all actives have a fitted effect of over 15% in size
In short: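 Luminescent Caspase-Glo 3/7 read (30min, room temperature) quantified apoptosis induction. Cells were wild-type CHO-K1, treated with compound for 17hr at 37 C and 5% CO2.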

[11] = Caspase-3/7 induction in HepG2 cells by small molecules, qHTS cell viability counter screen (AID 1346981); also: series mostly up to about 92 µM; nearly all actives have a fitted effect of over 30% in size
In short: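 Fluorescence read-out of live-cell protease activity (CellTiter-Fluor) after 1 hr with reagent. This was measured in the same wells as the caspase-3/7 luminescence, on HepG2 cells exposed to DMSO-dissolved compounds for 16 hr at 37 C.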

[12] = molecular target: Nuclear receptor subfamily 1 group I member 2 (Homo sapiens) (UniProt O75469); assay: Human pregnane X receptor (PXR) small molecule agonists, qHTS assay (AID 1346982); also: nearly all actives have a fitted effect of over 35% in size; also: potency is read from the fitted curve at half-maximal effect
Chain of Nuclear receptor subfamily 1 group I member 2 (Homo sapiens) (O75469 whole entry, looked up): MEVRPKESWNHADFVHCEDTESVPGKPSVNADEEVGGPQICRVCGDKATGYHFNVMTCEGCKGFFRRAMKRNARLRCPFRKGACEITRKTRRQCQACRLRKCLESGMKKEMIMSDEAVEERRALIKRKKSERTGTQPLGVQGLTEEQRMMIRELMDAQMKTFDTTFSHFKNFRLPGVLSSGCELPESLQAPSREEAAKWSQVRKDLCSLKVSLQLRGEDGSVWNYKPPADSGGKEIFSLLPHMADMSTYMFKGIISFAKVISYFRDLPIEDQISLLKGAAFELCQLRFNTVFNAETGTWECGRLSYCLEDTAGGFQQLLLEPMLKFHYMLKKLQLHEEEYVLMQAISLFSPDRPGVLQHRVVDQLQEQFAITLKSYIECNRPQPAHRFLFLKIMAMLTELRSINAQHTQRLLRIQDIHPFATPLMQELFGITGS
In short: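 HepG2 PXR-Luc reporter line, 5% charcoal-stripped FBS; 5 hr pre-incubation, compound (DMSO) 24 hr at 37 C/5% CO2; ONE-Glo 30 min RT; luminescence read-out.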

[13] = molecular target: Cytochrome P450 2D6 (Homo sapiens) (UniProt P10635); assay: Cytochrome P450 Family 2 Subfamily D Member 6 (CYP2D6) small molecule antagonists: luciferase reporter qHTS assay (AID 1671196); also: series mostly up to about 120 µM; nearly all actives have a fitted effect of over 50% in size
Chain of Cytochrome P450 2D6 (Homo sapiens) (P10635 whole entry, looked up): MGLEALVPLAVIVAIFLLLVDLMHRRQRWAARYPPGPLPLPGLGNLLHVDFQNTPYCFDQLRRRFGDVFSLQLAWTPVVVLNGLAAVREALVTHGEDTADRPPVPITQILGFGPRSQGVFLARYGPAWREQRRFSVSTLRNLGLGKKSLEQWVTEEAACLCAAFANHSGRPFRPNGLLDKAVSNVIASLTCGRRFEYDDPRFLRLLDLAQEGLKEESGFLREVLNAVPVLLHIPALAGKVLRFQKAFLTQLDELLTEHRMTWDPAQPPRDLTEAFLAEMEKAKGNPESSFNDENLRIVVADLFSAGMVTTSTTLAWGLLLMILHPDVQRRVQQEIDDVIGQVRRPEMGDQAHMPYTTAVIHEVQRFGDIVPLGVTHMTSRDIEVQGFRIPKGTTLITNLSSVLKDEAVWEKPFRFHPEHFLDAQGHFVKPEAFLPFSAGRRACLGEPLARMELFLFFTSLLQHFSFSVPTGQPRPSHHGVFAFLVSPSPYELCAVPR
In short: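 Luminogenic proluciferin substrate, CYP2D6 enzyme; 10 min RT preincubation with compound, NADPH regeneration system added, 1 h RT. Stop/detection reagent, 20 min RT, luminescence read (RLU). Signal proportional to CYP activity.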

[14] = molecular target: Cytochrome P450 2C19 (Homo sapiens) (UniProt P33261); assay: Cytochrome P450 Family 2 Subfamily C Member 19 (CYP2C19) small molecule antagonists: luciferase reporter qHTS assay (AID 1671197); also: nearly all actives have a fitted effect of over 65% in size; also: potency is read from the fitted curve at half-maximal effect
Chain of Cytochrome P450 2C19 (Homo sapiens) (P33261 whole entry, looked up): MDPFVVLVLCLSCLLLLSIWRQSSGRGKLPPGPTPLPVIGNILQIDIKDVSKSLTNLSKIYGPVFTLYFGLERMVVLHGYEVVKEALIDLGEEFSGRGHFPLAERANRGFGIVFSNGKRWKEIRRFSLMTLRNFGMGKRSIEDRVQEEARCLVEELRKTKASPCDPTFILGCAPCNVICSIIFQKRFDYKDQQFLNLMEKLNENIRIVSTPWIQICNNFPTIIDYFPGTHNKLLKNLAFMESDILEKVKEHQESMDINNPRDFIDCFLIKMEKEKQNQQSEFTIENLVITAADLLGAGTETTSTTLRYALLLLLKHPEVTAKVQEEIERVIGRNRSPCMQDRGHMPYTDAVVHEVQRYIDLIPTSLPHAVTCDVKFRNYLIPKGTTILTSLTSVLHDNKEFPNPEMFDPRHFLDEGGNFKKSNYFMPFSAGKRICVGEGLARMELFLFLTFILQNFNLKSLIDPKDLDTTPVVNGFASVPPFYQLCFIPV
In short: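 P450-Glo CYP2C19 screening system; proluciferin substrate; DMSO compound stocks; 10 min RT preincubation; NADPH regeneration, 1 h at 37C; luciferin detection reagent, 20 min RT; luminescence as RLU.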

[15] = molecular target: Cytochrome P450 2C9 (Homo sapiens) (UniProt P11712); assay: Cytochrome P450 Family 2 Subfamily C Member 9 (CYP2C9) small molecule antagonists: luciferase reporter qHTS assay (AID 1671198); also: nearly all actives have a fitted effect of over 50% in size; also: potency is read from the fitted curve at half-maximal effect
Chain of Cytochrome P450 2C9 (Homo sapiens) (P11712 whole entry, looked up): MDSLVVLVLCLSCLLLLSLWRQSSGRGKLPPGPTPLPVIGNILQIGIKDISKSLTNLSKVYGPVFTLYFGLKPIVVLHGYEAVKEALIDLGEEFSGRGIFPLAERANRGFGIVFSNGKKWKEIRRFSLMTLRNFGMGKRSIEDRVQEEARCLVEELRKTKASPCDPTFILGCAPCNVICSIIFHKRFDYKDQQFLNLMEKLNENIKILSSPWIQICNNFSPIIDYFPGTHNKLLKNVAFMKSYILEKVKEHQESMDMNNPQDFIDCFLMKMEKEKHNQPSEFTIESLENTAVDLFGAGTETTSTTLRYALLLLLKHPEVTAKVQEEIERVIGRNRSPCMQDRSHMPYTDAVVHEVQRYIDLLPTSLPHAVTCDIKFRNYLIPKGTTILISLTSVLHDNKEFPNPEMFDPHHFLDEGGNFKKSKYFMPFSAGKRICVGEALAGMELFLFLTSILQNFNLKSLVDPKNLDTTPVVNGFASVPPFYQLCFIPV
In short: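 Enzyme-substrate mix preincubated with compound 10 min at room temperature; reaction started with NADPH regeneration solution, 1 h 37C. Luminescent luciferin product read after 20 min detection reagent.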

[16] = molecular target: Cytochrome P450 1A2 (Homo sapiens) (UniProt P05177); assay: Cytochrome P450 Family 1 Subfamily A Member 2 (CYP1A2) small molecule antagonists: luciferase reporter qHTS assay (AID 1671199)
Chain of Cytochrome P450 1A2 (Homo sapiens) (P05177 whole entry, looked up): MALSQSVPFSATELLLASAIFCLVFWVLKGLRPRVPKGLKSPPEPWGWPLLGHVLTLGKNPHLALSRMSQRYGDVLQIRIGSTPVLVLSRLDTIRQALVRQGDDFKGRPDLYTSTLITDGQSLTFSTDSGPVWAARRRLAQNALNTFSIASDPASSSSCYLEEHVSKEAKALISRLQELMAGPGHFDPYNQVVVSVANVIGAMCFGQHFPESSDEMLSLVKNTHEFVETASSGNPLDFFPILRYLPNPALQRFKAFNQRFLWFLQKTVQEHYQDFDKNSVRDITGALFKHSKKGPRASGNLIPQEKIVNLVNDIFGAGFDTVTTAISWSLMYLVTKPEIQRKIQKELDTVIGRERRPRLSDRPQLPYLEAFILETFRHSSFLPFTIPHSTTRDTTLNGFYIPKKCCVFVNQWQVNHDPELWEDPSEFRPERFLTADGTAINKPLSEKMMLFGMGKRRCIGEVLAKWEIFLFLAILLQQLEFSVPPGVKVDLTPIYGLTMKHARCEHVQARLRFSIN
In short: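 Luminescence readout (relative luminescence units) after luciferin detection reagent, 20 min RT. Preceded by 1 h room-temperature CYP1A2 reaction with NADPH regeneration solution following 10 min compound preincubation with enzyme and proluciferin substrate. Furafylline positive control.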

[17] = molecular target: Voltage-gated inwardly rectifying potassium channel KCNH2 (Homo sapiens) (UniProt Q12809); assay: Human Ether-a-go-go-Related Gene (hERG) channel small molecule antagonists: fluorescence cell-based qHTS assay (AID 1671200)
Chain of Voltage-gated inwardly rectifying potassium channel KCNH2 (Homo sapiens) (Q12809 whole entry, looked up): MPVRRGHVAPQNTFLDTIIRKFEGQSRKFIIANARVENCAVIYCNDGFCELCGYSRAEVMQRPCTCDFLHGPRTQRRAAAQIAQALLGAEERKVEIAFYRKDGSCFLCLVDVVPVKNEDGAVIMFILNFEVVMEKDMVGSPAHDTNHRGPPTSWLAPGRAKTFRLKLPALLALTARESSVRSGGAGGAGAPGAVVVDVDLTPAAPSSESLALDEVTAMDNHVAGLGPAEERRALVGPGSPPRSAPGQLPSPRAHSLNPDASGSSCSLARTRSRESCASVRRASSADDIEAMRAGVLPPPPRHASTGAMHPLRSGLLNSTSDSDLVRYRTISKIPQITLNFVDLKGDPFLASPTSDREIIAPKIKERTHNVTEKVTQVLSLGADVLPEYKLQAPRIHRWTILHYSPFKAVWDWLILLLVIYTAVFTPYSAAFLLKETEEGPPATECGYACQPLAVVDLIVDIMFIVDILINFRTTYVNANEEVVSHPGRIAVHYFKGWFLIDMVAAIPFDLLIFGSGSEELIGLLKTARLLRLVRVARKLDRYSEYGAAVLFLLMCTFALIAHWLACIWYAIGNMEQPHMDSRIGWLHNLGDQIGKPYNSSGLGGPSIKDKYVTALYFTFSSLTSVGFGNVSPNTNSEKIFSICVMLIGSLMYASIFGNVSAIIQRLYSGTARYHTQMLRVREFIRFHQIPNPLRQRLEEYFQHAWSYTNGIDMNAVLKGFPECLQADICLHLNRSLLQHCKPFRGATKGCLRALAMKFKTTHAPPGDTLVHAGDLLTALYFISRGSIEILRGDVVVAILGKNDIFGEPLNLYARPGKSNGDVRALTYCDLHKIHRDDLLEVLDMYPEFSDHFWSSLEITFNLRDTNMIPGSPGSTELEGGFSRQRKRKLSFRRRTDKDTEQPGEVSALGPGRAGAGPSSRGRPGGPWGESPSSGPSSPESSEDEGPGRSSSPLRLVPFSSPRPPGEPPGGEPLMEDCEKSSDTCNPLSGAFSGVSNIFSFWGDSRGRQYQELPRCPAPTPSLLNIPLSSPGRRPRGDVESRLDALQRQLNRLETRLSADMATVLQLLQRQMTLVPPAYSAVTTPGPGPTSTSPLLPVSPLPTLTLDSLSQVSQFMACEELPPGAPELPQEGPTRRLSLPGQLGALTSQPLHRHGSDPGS
In short: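 Measured: Tl+ flux via fluorescence (480/540 nm) in hERG-expressing U2OS cells after 1 h dye loading at room temperature.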

Measured: Potency

C=C(C)CCO
inactive: all assays above

O=C1CCCCCCCCCCCCCC1
not listed: [7] | [15] | [17]
inactive: all other assays above

ClC(c1ccccc1)(c1ccccc1)c1ccccc1
active: [12] 9.69 µM | [14] 0.224 µM | [15] 1.59 µM
not listed: [13] | [16]
inactive: all other assays above

Nc1ccc2c(S(=O)(=O)O)cccc2c1S(=O)(=O)O
not listed: [9] | [15]
inactive: all other assays above

CCC(O)CO (stereo not drawn)
not listed: [7] | [13] | [15]
inactive: all other assays above

CC(CC(C)(C)C)CC(C)(C)CC(C)(C)C (stereo not drawn)
not listed: [13]
inactive: all other assays above

CCc1cccc(CC)c1
not listed: [9]
inactive: all other assays above

CC1CCC(C(C)(C)O)CC1 (stereo not drawn)
not listed: [13]
inactive: all other assays above

Source: PubChem BioAssay (Tox21)
